# Test system: H1299
# Test: difference in mean normalized H2B-mRuby nuclear fluorescence intensity relative to DMSO control (normalized intensity difference (DMSO = 0)); higher = stronger increase in transgene reporter fluorescence
# Conditions: 24 h
# Procedure: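 Cancer cell lines stably expressing H2B-mRuby2 from a lentiviral PGK promoter were treated with each drug for 24 h and imaged on a Leica DMI8 (ex 541-551 / em 565-605 nm). Nuclei were segmented in CellProfiler. The value is the difference in mean per-nucleus normalized H2B-mRuby intensity versus DMSO-treated cells (about 3 repeats x 4 fields). Doxorubicin is itself fluorescent. Dasatinib is in nM.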
smiles,measurement,setting,value
C=CCn1c(=O)c2cnc(Nc3ccc(N4CCN(C)CC4)cc3)nc2n1-c1cccc(C(C)(C)O)n1 (concentration unit: uM),difference,concentration: 0.1,0.0483
same,difference,concentration: 0.5,0.108
same,difference,concentration: 1,0.027
same,difference,concentration: 2.5,-0.00187
same,difference,concentration: 5,-0.0335
COc1cc([C@@H]2c3cc4c(cc3[C@@H](O[C@@H]3O[C@@H]5CO[C@@H](C)O[C@H]5[C@H](O)[C@H]3O)[C@H]3COC(=O)[C@H]23)OCO4)cc(OC)c1O (concentration unit: uM),difference,concentration: 0.5,0.147
same,difference,concentration: 1,0.0921
same,difference,concentration: 2.5,0.108
same,difference,concentration: 5,0.206
same,difference,concentration: 10,0.153
same,difference,concentration: 20,0.189
COc1cc2ncnc(Nc3ccc(F)c(Cl)c3)c2cc1OCCCN1CCOCC1 (concentration unit: uM),difference,concentration: 1,-0.0187
same,difference,concentration: 2.5,0.0302
same,difference,concentration: 5,-0.00342
same,difference,concentration: 10,0.0329
same,difference,concentration: 20,0.0679
Nc1ncn([C@@H]2O[C@H](CO)[C@@H](O)[C@H]2O)c(=O)n1 (concentration unit: uM),difference,concentration: 1,0.0691
same,difference,concentration: 2.5,0.0657
same,difference,concentration: 5,0.123
same,difference,concentration: 10,0.125
same,difference,concentration: 20,0.109
CC[C@]1(O)C[C@H]2CN(CCc3c([nH]c4ccccc34)[C@@](C(=O)OC)(c3cc4c(cc3OC)N(C=O)[C@H]3[C@@](O)(C(=O)OC)[C@H](OC(C)=O)[C@]5(CC)C=CCN6CC[C@]43[C@@H]65)C2)C1 (concentration unit: nM),difference,concentration: 2.5,-0.165
same,difference,concentration: 10,-0.0783
same,difference,concentration: 25,-0.00792
same,difference,concentration: 100,-0.00267
same,difference,concentration: 250,-0.0899
CO[C@H]1/C=C\C=C(/C)C(=O)NC2=CC(=O)C(NCCN(C)C)=C(C[C@@H](C)C[C@H](OC)[C@H](O)[C@@H](C)/C=C(\C)[C@@H]1OC(N)=O)C2=O (concentration unit: nM),difference,concentration: 5,0.0988
same,difference,concentration: 25,0.27
same,difference,concentration: 50,0.565
same,difference,concentration: 100,0.538
same,difference,concentration: 500,0.571
COC1=C2C[C@@H](C)C[C@H](OC)[C@H](O)[C@@H](C)/C=C(\C)[C@H](OC(N)=O)[C@@H](OC)/C=C\C=C(/C)C(=O)NC(=CC1=O)C2=O (concentration unit: nM),difference,concentration: 5,-0.0197
same,difference,concentration: 25,0.305
same,difference,concentration: 50,0.532
same,difference,concentration: 100,0.567
same,difference,concentration: 500,0.435
COc1cc(Nc2ncc3c(n2)-c2ccc(Cl)cc2C(c2c(F)cccc2OC)=NC3)ccc1C(=O)O (concentration unit: nM),difference,concentration: 10,-0.0235
same,difference,concentration: 50,-0.0295
same,difference,concentration: 250,0.00737
same,difference,concentration: 500,0.159
same,difference,concentration: 1000,0.136
